A selection: hits, their analogues and other compounds. The true share with any hit is near 11%.
G9a inh: qHTS Assay for Inhibitors of Histone Lysine Methyltransferase G9a; Histone-lysine N-methyltransferase EHMT2 (Homo sapiens), Q96KQ7; G9a H3K9 monomethylation, AlphaScreen, 2 h; Potency, µM (doses to about 102 µM), without a hit: at the top dose activity, negative = inhibition, hits mostly inhibitors; actives 8.8% (n = 350,000); AID 504332, 2011; further: on the % scale 0 is the no-effect control and ±100 the full control effect; nearly all actives have a fitted effect of over 75% in size
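Readings reflect AlphaScreen signal from monomethyl-H3K9 antibody detection. HMT at 20 nM; substrate b-H3K9 500 nM; cofactor SAM 20 uM; 2 h RT reaction; compounds tested as titrations in qHTS with 15 min preincubation.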
HP1b binding inh: HTS for Inhibitors of HP1-beta Chromodomain Interactions with Methylated Histone Tails; AlphaScreen HP1-beta / biotin-H3K9me3 peptide binding; Potency, µM (series often up to 114 µM), inactives show at the highest dose activity change, negative = inhibition, hits mostly inhibitors; actives 0.56% (n = 390,000); Chromobox protein homolog 1 (Homo sapiens), P83916; further: nearly all actives have a fitted effect of over 70% in size
Target sequence (P83916 whole entry, looked up): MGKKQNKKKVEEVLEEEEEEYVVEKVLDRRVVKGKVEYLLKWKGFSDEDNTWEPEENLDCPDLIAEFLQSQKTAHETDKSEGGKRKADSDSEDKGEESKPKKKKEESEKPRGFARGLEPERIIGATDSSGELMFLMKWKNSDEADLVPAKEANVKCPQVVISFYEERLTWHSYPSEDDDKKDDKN
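Compound inhibition of the preformed complex between 50 nM HP1-beta and 50 nM biotinylated H3K9me3 peptide was read by AlphaScreen. Buffer was PBS pH 7.4 with 0.01% Tween-20. Incubations ran 30 min at room temperature, with 10 ug/mL donor/acceptor beads.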
VDR inhibitor: Inhibitors of the vitamin D receptor (VDR): qHTS | Vitamin D3 receptor (Homo sapiens), P11473 | VDR-SRC2-3 peptide fluorescence polarization, 2 h | Potency, µM, inactives show max response, negative = inhibition, actives largely listed as inhibitors | actives 0.93% (n = 400,000); further: on the % scale 0 is the no-effect control and ±100 the full control effect
Target sequence (P11473 whole entry, looked up): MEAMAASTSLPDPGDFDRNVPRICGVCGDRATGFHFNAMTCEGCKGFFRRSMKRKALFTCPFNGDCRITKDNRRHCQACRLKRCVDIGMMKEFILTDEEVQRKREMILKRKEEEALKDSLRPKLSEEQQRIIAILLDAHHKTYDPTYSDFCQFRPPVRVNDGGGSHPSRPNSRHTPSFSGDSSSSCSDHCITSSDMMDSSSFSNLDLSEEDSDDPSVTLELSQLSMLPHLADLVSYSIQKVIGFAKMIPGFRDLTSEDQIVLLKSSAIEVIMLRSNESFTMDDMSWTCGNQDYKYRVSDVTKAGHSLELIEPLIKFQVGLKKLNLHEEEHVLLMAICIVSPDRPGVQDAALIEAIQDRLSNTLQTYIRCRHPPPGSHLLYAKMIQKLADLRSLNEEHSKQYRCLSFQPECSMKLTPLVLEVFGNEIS
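Compounds are added to VDR with labelled SRC2-3 coactivator peptide and held 2 h at room temperature. Inhibition of the VDR–peptide interaction is then read as a change in fluorescence polarization.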
JMJD2A Tudor inh: qHTS Assay for Inhibitors of JMJD2A-Tudor Domain. Lysine-specific demethylase 4A (Homo sapiens), O75164. AlphaScreen JMJD2A-Tudor / H3K4me3 peptide binding. Potency, µM (top dose mostly 114 µM), for the others: at the highest dose activity change, negative = inhibition, most hits filed as inhibitors. actives 4.4% (n = 390,000). AID 504339, 2011; further: on the % scale 0 is the no-effect control and ±100 the full control effect; nearly all actives have a fitted effect of over 50% in size
PLK1 PBD inh: qHTS for Inhibitors of PLK1-PDB (polo-like kinase 1 - polo-box domain): Primary Screen; Serine/threonine-protein kinase PLK1 (Homo sapiens), P53350; Plk1 PBD binding of FITC phosphopeptide, fluorescence polarization; Potency, µM, inactives show max response, negative = inhibition, hits mostly inhibitors; actives 2.8% (n = 360,000); further: series mostly up to about 57 µM; on the % scale 0 is the no-effect control and ±100 the full control effect; nearly all actives have a fitted effect of over 65% in size
BAZ2B block: qHTS Assay for Inhibitors of BAZ2B; Bromodomain adjacent to zinc finger domain protein 2B (Homo sapiens), Q9UIF8; AlphaScreen BAZ2B-H3K14Ac peptide displacement; Potency, µM (highest dose often 114 µM), without a hit: at the highest dose activity change, negative = inhibition, hits mostly inhibitors; actives 4.4% (n = 360,000); AID 504333, 2011; further: on the % scale 0 is the no-effect control and ±100 the full control effect; nearly all actives have a fitted effect of over 60% in size
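BAZ2B 50 nM plus b-H3(5-23)K14Ac 50 nM, PBS pH 7.4/0.01% Tween-20, 30 min RT; compound added (max 110 uM), 30 min RT; streptavidin donor/Ni-chelate acceptor beads 10 ug/mL final, 20 min dark; AlphaScreen read.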
An asterisk follows results filed as active; ? = inconclusive; . = no result given; [ ] = remark or other dose. The call rests on the fitted dose curve; in most records, active means well fitted curve in the direction sought with a large enough effect; inconclusive means small, poorly fitted or top-dose-only effect, or another doubt; inactive means no such curve, though single readings can be large; an effect the other way counts as inactive or inconclusive. Potency means the concentration at half of the fitted maximal effect.

SMILES	G9a inh	HP1b binding inh	VDR inhibitor	JMJD2A Tudor inh	PLK1 PBD inh	BAZ2B block
COc1ccc(C(=O)CCC(=O)Nc2ccc(N3CCCCC3)cc2)cc1OC	45µM*	?	6%	?	-6%	35µM*
O=[N+]([O-])c1ccccc1S(=O)(=O)Nc1ccc(-c2ccc3nncn3n2)cc1	?	46%	10%	-12%	-12%	2%
COc1ccc(C(C(=O)NC2CCCC2)n2c(CSCCOc3ccccc3)nc3ccccc32)cc1 (stereo not drawn)	.	.	.	.	-3%	.
Cc1nnsc1NC(=O)OCC(C)C	8%	30%	2%	13%	2%	-1%
C=C(C)CSc1cc(C)c(C#N)c2nc3ccccc3n12	1.4µM*	43%	-17%	-13%	27µM*	-24%
O=C(CSc1nc(=O)[nH]c2c1CCCC2)NCc1ccccc1	8%[59 µM]	20%	12%	-2%	.	1%
Cc1cc2ccccn2c1C(=O)c1cc([N+](=O)[O-])cc([N+](=O)[O-])c1	32µM*	?	-3%	18µM*	-6%	10µM*
COc1ccc(NC(=O)Nc2ccccc2OC)cc1	6%[59 µM]	25%	9%	-15%	-1%	-6%
COc1cccc(NC(=O)CSc2nnc(Cc3cccn3C)n2-c2ccc(F)cc2)c1	?	13%	0%	?	-5%	50µM*
Cc1nc2nc(CNC(=O)OC(C)(C)C)nn2c(C)c1CCC(=O)Nc1ccc2c(c1)OCO2	.	11%	-12%	-28%	?	?
COc1ccc(O)c(/C=C(\C#N)C(=O)Nc2ccccn2)c1	-12%	20%	-1%	-12%	-12%	-1%
O=S(=O)(Nc1ccncc1Cl)c1ccc2ccccc2c1	45µM*	50%	4%	1%	-15%	-14%
O=C(O)c1cccc(-n2cccc2/C=C2\NC(=O)N(Cc3ccc(F)cc3)C2=O)c1	22µM*	79µM*	-20%	56µM*	?	50µM*
O=C(O)C1CSC2(c3ccc(F)cc3)CCC(=O)N12 (stereo not drawn)	56µM*	37%	12%	-8%	-11%	-17%
O=C(O)c1cc(S(=O)(=O)N2CCN(C(c3ccccc3)c3ccccc3)CC2)ccc1Cl	?	25%	1%	?	-5%	-32%
Cc1ccn(CC(=O)N/N=C/c2cc([N+](=O)[O-])ccc2O)n1	20%[59 µM]	31%	2%	22µM*	7%	35µM*
Cc1cc(C)c(C)c(S(=O)(=O)NCc2ccncc2)c1C	33%	33%	3%	-12%	-6%	1%
CC(=O)N1CCN(c2ccc(NC(=O)c3cccc(OCc4ccccc4)c3)cc2)CC1	?	14%	-12%	-22%	0%	?
COc1ccc(CNC(=O)c2sc3nc4c(c(C(F)(F)F)c3c2N)CCC4)cc1OC	7%[59 µM]	?	40µM*	?	?	9%
CC(C)C(NC(=O)C1(NC(=O)OCc2ccccc2)CCCC1)C(=O)O (stereo not drawn)	.	21%	-19%	-14%	-4%	.
COc1cc(OC)cc(-n2c(=O)c3ccccc3n(CC(=O)NCCc3ccc(OC)c(OC)c3)c2=O)c1	6%[59 µM]	29%	0%	-12%	.	4%
O=C(Nc1nncs1)c1ccc2c(c1)OCO2	50µM*	19%	17%	2%	-5%	-3%
CCCCn1nnnc1C(c1cc2ccccc2o1)N(C)Cc1ccc(Cl)cc1 (stereo not drawn)	.	.	.	.	-15%	.
Cc1ccccc1-n1c(SCC(=O)NC2CCS(=O)(=O)C2)nc2ccccc2c1=O (stereo not drawn)	50µM*	20%	3%	-8%	-2%	7%
O=C(CSc1ccsc1[N+](=O)[O-])N1CCCCCC1	45µM*	4%	-18%	-13%	-25%	.
SMILES	G9a inh	HP1b binding inh	VDR inhibitor	JMJD2A Tudor inh	PLK1 PBD inh	BAZ2B block
O=C(Nc1ccc(F)cc1)C(c1cccc(F)c1)N1CCN(c2ccncc2)CC1 (stereo not drawn)	.	.	.	.	3%	.
Cc1cc(=O)[nH]c(Nc2ccc(N(C)C)cc2)n1	?	1%	?	-11%	3%	-33%
COC(=O)C1CN(C(=O)COc2ccc(C)c(C)c2)c2ccccc2O1 (stereo not drawn)	53%	-9%	-4%	1%	4%	3%
CC1=CC(=NOS(=O)(=O)c2ccc(C)cc2)CC(C)(C)C1	.	.	.	.	-1%	.
Cc1ccccc1OCC(=O)Nc1ccc(-c2nc3cc(Cl)cc(Cl)c3o2)cc1	-32%[59 µM]	3%	0%	-17%	.	?
NS(=O)(=O)c1ccc(CCNC(=O)CN2CCN(c3ccc(F)cc3)CC2)cc1	1%[59 µM]	35%	-2%	-7%	-6%	2%
O=C(O)CCCCCN1C(=O)C(O)=C(C(=O)/C=C/c2ccccc2)C1c1ccccc1[N+](=O)[O-] (stereo not drawn)	-6%[0.501 µM]	14%	-7%	?	34µM*	-17%
COC(=O)c1ccc(CNC(=O)C(C)N=C2NS(=O)(=O)c3ccccc32)cc1 (stereo not drawn)	1%	32%	-5%	-2%	-1%	2%
O=C(Cc1cccs1)N/N=C/C=C/c1ccco1	40µM*	28µM*	?	?	?	45µM*
CCOC(=O)/C(=N\Nc1ccc(Br)cc1)N1CC(C)OC(C)C1 (stereo not drawn)	3.2µM*	7%	-7%	?	-1%	-31%
O=C(OCC(=O)N1CCN(c2ccccc2)CC1)c1ccc(O)cc1O	.	55%	-8%	-9%	4%	16%
CCOC(=O)C1CCN(C(c2ccc(SC)cc2)c2c(O)cc(C)n(Cc3ccco3)c2=O)CC1 (stereo not drawn)	?	2%[57 µM]	-24%	56µM*	.	-19%
COc1ccc(OCc2ccc(-c3nc(C#N)c(NCc4ccc(F)cc4)o3)o2)cc1	4µM*	-12%	8%	?	.	?
O=C(Nc1nnc(CCc2ccccc2)s1)C1CCN(C(=O)c2ccco2)CC1	.	12%	-13%	-18%	.	.
COC(=O)c1cccnc1NC(=S)NC1CCCCC1	14µM*	38%	-29%	-25%	-12%	9%
